The inhibition is the relative decrease from the control value, in per cent.

Molecules are shown by their SMILES. Values without a mark were called inactive. For part of these data: Results with a measured potency or affinity are listed apart. Activity calls are given as the source filed them. Unless noted, how the calls were made is not given here.

For 18 molecules, growth inhibition, inhibition and outcome results are on record in PubChem BioAssay.

Test [1] is described as follows: antimalarial activity against Dd2 strain (AID 2302;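 active means growth inhibition above 50% at the single 2 µM test dose, taken to imply half-maximal potency below 2 µM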;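 further: 0% = DMSO untreated growth and 100% = chloroquine plus artemisinin killed control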). The settings on record: P. falciparum Dd2 in RBCs, LDH growth readout, 72 h; at 2 µM; stronger effect = higher value.
A short description of test [2]: HepG2 cytotoxicity, primary screen, cytotoxicity control for P. falciparum antimalarial project, cell-based, ATP luminescence (AID 2303;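 active means inhibition above 50%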;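 further: 0% = DMSO wells and 100% = digitonin-killed cells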). The settings on record: HepG2 viability, 24-48 h, at 10 µM, stronger effect = higher value.
The target in test [3] is L-lactate dehydrogenase (Plasmodium falciparum (isolate CDC / Honduras)) (UniProt Q27743). The test is described as follows: PfLDH activity inhibition – cell lysate, 3D7 strain, counter-screen for P. falciparum growth inhibition project (AID 2304).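 Further: 0% = vehicle and 100% = reference inhibitor.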 The settings on record: P. falciparum 3D7 crude extract, LDH APAD/NBT absorbance; at 2 µM; stronger effect = higher value. (A counterscreen serves to expose hits that act by an unwanted route or on another target.)
Sequence of L-lactate dehydrogenase (Plasmodium falciparum (isolate CDC / Honduras)) (Q27743 whole entry, looked up): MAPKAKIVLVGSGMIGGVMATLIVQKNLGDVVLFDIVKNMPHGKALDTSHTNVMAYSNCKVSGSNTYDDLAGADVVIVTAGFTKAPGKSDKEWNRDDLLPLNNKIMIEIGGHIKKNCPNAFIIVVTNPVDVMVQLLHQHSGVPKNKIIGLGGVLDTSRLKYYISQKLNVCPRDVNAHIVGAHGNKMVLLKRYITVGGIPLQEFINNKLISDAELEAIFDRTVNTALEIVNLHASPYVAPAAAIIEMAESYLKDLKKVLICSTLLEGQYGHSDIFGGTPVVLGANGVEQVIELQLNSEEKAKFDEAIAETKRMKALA

Test [4] in a line: inhibition of 3D7 malaria parasite growth – strain 3D7 (AID 2306).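 Further: 0% = DMSO wells and 100% = chloroquine plus artemisinin control wells.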 As to conditions: P. falciparum 3D7 erythrocytic growth, LDH absorbance, 72 h; at 2 µM; stronger effect = higher value.
Test [5] concerns the target Calcium-dependent protein kinase 1 (Plasmodium falciparum (isolate 3D7)) (UniProt P62344). The test is described as follows: PfCDPK1 kinase inhibitors, biochemical, TCAMS library (AID 1159585; cut-off not given, nearly all actives have IC50 up to about 0.98 µM;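 further: inhibitors leave more ATP so luminescence rises with inhibition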). As to conditions: recombinant PfCDPK1, Kinase-Glo ATP depletion luminescence.
Test [6] addresses Plasmodium falciparum protein kinase 6 (PK6, PF3D7_1337100) (UniProt Q8IDW1). The test is described as follows: PfPK6 kinase inhibitors, biochemical, TCAMS library (AID 1159586). The settings on record: recombinant PfPK6, Kinase-Glo ATP depletion luminescence.
Test [7] addresses Protein kinase 7 (PK7), Plasmodium falciparum 3D7 (PF3D7_0213400) (UniProt Q7YTF7). The test is described as follows: inhibition of Plasmodium PK7 catalytic activity – biochemical, TCAMS antimalarial set, Kinase-Glo luminescence (AID 1159587). As to conditions: recombinant PfPK7, Kinase-Glo ATP depletion luminescence. Background: Kinase-Glo measures the ATP left after a reaction by luminescence.

The target in test [8] is Calcium-dependent protein kinase 4 (Plasmodium falciparum (isolate 3D7)) (UniProt Q8IBS5). The test is described as follows: PfCDPK4 kinase inhibitors, biochemical, TCAMS library (AID 1159588; cut-off not given, nearly all actives have IC50 up to about 0.91 µM). The settings on record: recombinant PfCDPK4, Kinase-Glo ATP depletion luminescence.
Sequence of Calcium-dependent protein kinase 4 (Plasmodium falciparum (isolate 3D7)) (Q8IBS5 whole entry, looked up): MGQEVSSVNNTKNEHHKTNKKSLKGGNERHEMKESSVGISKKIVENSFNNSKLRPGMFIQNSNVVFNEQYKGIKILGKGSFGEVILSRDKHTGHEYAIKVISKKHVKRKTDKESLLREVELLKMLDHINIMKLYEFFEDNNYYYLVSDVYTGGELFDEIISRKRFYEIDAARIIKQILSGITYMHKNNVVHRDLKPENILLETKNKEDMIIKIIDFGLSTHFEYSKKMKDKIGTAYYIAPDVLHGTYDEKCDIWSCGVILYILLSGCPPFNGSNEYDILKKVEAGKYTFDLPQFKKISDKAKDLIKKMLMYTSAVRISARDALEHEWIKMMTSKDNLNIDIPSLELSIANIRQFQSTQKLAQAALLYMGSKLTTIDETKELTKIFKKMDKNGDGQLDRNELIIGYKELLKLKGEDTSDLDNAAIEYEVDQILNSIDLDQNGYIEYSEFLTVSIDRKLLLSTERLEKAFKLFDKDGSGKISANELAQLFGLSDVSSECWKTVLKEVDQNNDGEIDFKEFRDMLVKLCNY

Sequence of Calcium-dependent protein kinase 1 (Plasmodium falciparum (isolate 3D7)) (P62344 whole entry, looked up): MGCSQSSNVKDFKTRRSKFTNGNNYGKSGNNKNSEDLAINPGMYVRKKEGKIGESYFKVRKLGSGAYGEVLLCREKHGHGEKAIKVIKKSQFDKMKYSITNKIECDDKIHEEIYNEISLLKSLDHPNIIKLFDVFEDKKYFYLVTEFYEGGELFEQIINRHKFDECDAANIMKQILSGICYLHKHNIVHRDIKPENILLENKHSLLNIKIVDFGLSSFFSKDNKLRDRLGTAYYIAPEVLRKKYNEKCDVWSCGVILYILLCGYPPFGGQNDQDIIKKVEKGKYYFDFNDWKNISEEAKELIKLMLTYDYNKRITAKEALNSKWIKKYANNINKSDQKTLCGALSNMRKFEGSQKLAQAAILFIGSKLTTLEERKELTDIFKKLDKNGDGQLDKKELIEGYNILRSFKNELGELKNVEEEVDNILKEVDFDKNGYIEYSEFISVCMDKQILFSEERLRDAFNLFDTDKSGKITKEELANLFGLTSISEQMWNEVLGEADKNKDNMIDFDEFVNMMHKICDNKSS
Sequence of Protein kinase 7 (PK7), Plasmodium falciparum 3D7 (PF3D7_0213400) (Q7YTF7 1-343): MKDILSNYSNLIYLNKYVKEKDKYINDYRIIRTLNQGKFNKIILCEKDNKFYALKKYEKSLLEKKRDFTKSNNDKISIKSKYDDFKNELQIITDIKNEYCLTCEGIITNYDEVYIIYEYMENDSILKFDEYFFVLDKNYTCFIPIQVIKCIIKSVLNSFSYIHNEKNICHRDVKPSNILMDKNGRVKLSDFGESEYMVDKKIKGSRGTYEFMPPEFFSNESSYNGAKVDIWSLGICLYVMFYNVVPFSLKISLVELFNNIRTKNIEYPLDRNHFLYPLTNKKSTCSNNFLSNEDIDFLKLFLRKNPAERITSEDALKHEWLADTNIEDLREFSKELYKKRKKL
Sequence of Plasmodium falciparum protein kinase 6 (PK6, PF3D7_1337100) (Q8IDW1 1-305): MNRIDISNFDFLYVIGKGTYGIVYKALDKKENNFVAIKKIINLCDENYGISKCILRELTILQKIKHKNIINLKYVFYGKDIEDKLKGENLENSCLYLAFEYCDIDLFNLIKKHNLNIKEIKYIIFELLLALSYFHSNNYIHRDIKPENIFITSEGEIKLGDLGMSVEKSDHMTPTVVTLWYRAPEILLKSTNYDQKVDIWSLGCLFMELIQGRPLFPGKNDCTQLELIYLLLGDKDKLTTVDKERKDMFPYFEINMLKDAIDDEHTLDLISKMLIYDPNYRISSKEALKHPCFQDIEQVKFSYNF

For `Fc1cccc(COc2ccc(Nc3ncnc4sc(C#C[C@H]5CC[C@H](CNCC(F)(F)F)N5)cc34)cc2Cl)c1`, the growth inhibition in test [1] was 51% (active); in test [4], 100% (active). In addition, the values for the inhibition in test [2] and in test [3] were 10% and -4%, respectively. Moreover, the result in test [5], in test [6], in test [7] and in test [8] was inactive.

For `CC[C@H]1CN(Cc2cccc(O)c2)CC[C@H]1CCCc1ccnc2ccc(O)cc12`, the values for the growth inhibition in test [1] and in test [4] were 98% (active) and 103% (active), respectively. The inhibition in test [2] is 14%; in test [3] it was 4%. Moreover, the outcome in test [5], in test [6], in test [7] and in test [8] was inactive.

`N#Cc1ccc(-c2ccc(OCC(O)CN3CCCN(C(=O)C(c4ccc5c(c4)OCO5)N4CCN(C/C=C/c5ccccc5)CC4)CC3)cc2)cc1` (centres undefined): the growth inhibition was 77% (active) in test [1] and 99% (active) in test [4]. In addition, the figures for the inhibition in test [2] and in test [3] were 25% and 3%, respectively. Moreover, the outcome in test [5], in test [6], in test [7] and in test [8] was inactive.

In the case of `CCNc1cc(C(=O)N[C@@H](Cc2ccccc2)[C@H](O)CNC(C)(C)Cc2ccccc2)cc(N2CCCC2=O)c1`, the results for the growth inhibition in test [1] and in test [4] were 78% (active) and 99% (active), respectively. For the same molecule, the values for the inhibition in test [2] and in test [3] were 1% and 3%, respectively. Besides, the outcome in test [5], in test [6], in test [7] and in test [8] was inactive.

With `CCCC(C)NC(=O)c1cnn(-c2ccc(C(C)(C)C)cc2)c1OCc1ccc(Br)cc1` (centres undefined), the growth inhibition in test [1] is 64% (active); in test [4], 84% (active). Further, the inhibition in test [2] is 17%; in test [3], 0%. Further, the result in test [5], in test [6], in test [7] and in test [8] was inactive.

Turning to `CN1CCc2ccc(NC(=O)Nc3ccc(-c4ccccc4)cc3)cc2C1`, the results for the growth inhibition in test [1] and in test [4] were 45% and 90% (active), respectively. In addition, the inhibition was 24% in test [2] and 3% in test [3]. Also, the outcome in test [5], in test [6], in test [7] and in test [8] was inactive.

Regarding `CC(Cc1ccc(COc2ccc(CC(CO)NCCc3cccc(Cl)c3)cc2)cc1)NCCc1cccc(Cl)c1` (centres undefined), the growth inhibition in test [1] is 86% (active); in test [4], 101% (active). The inhibition in test [2] is 99% (active); in test [3], 5%. Further, the result in test [5], in test [6], in test [7] and in test [8] was inactive.

In the case of `FC(F)(F)c1ccccc1OCc1cc(-c2ccncc2)c(COc2ccccc2C(F)(F)F)cc1C1=CCNCC1`, the growth inhibition in test [1] was 81% (active); in test [4] it was 98% (active). Further, the inhibition was 31% in test [2] and -2% in test [3]. The outcome in test [5], in test [6], in test [7] and in test [8] was inactive.

For the molecule `Cc1ccc(O)cc1Nc1c(C(N)=O)cnc2ccc(-c3cncs3)cc12`, the figures for the growth inhibition in test [1] and in test [4] were 99% (active) and 100% (active), respectively. Moreover, the inhibition was 21% in test [2] and 3% in test [3]. The result in test [5], in test [6], in test [7] and in test [8] was inactive.

For `Cc1cc(-c2ccc3c(c2)CCN(CCC2CCC(NC(=O)/C=C/c4ccc(F)cc4)CC2)CC3)on1` (centres undefined), the growth inhibition was 47% in test [1] and 98% (active) in test [4]. Also, the inhibition was 29% in test [2] and -4% in test [3]. Besides, the result in test [5], in test [6], in test [7] and in test [8] was inactive.

Turning to `COc1ccc(NC(=O)CCNc2cc(C)nc(Nc3ccccc3)n2)cc1`, the growth inhibition was 15% in test [1] and 92% (active) in test [4]. Moreover, the inhibition in test [2] is -9%; in test [3] it was -2%. Besides, the result in test [5], in test [6], in test [7] and in test [8] was inactive.

For `CCCCCN=C(N)c1ccc(OCCCCCOc2ccc(C(N)=NCCCCC)cc2)cc1`, the figures for the growth inhibition in test [1] and in test [4] were 98% (active) and 99% (active), respectively. Also, the results for the inhibition in test [2] and in test [3] were 3% and 6%, respectively. The result in test [5], in test [6], in test [7] and in test [8] was inactive.

Take `CCNc1cc(C(=O)N[C@@H](Cc2ccccc2)[C@H](O)CNC(C)(C)Cc2cccc(Cl)c2)cc(N2CCCCS2(=O)=O)c1`: the growth inhibition in test [1] is 74% (active); in test [4] it was 97% (active). In addition, the inhibition was 17% in test [2] and 3% in test [3]. Also, the result in test [5], in test [6], in test [7] and in test [8] was inactive.

Regarding `CC(=O)c1cccc2c(NC(=O)Nc3ccc4nccc(N5CCN(C)CC5)c4c3)cccc12`, the growth inhibition in test [1] is 94% (active); in test [4] it was 99% (active). The inhibition was 13% in test [2] and -3% in test [3]. The result in test [5], in test [6], in test [7] and in test [8] was inactive.

With `O=C(/C=C/c1ccccc1Cl)Nc1ccc(Br)c(OCCN2CCN(CCN3CCOCC3)CC2)c1`, the figures for the growth inhibition in test [1] and in test [4] were 91% (active) and 98% (active), respectively. For the same molecule, the inhibition in test [2] was 22%; in test [3], -3%. Besides, the outcome in test [5], in test [6], in test [7] and in test [8] was inactive.

Turning to `O=c1cc(NCCCNCc2[nH]c3cc(Cl)cc(Cl)c3c2Cn2cccn2)[nH]c2ccccc12`, the growth inhibition is 2% in test [1] and 86% (active) in test [4]. Also, the inhibition in test [2] was 5%; in test [3] it was 1%. Further, the result in test [5], in test [6], in test [7] and in test [8] was inactive.

In the case of `C=CCc1ccc(C2CCN(CCCCNC(=O)c3ccc(NC(=O)c4ccc(Cl)cc4)cc3)CC2)cc1`, the growth inhibition was 97% (active) in test [1] and 101% (active) in test [4]. Further, the inhibition is 27% in test [2] and -5% in test [3]. The result in test [5], in test [6], in test [7] and in test [8] was inactive.

As for `Cc1n[nH]c(C)c1C1CCN(CC2CCC(NC(=O)/C=C/c3ccc(Cl)c(Cl)c3)CC2)CC1` (centres undefined), the results for the growth inhibition in test [1] and in test [4] were 53% (active) and 101% (active), respectively. The inhibition in test [2] was 15%; in test [3], 3%. For the same molecule, the result in test [5], in test [6], in test [7] and in test [8] was inactive.
